# Several values for one entry are separate records, joined by “and”; a condition that tells them apart may be missing. Equal entries are not always repeated. About 2,000 (36%) of roughly 5,500 compounds were called active. Not shown: some 18% with an inconclusive outcome. Cut-off read from the data, not from the text of the source: active = normalized growth mostly below about 0.91 (no sharp cut-off); inconclusive = no clear call, values can overlap the other calls; inactive = mostly above about 0.92. The list shows a part of the results. Some structures have more than one record in an assay (separate samples or runs), and their calls can disagree.
# Experiment: chemical genetic growth profiling, strain panel (AID 1159580);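 note: tested at 20 µM; growth read once vehicle control cultures reached saturation at 30 °C; 1 = growth at the plate median or of vehicle wells; lower values mean less growth of the strain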
# Conditions: S. cerevisiae deletion strains, growth OD
smiles,measurement,setting,value
O=c1[nH]cc(F)c(=O)[nH]1,normalized growth,"locus YAL021C, strain ccr4, stronger effect = lower value",0.841 (active)
same,normalized growth,"locus YAL026C, strain drs2, stronger effect = lower value",0.445 (active)
same,normalized growth,"locus YAL030W, strain snc1, stronger effect = lower value",0.642 (active)
same,normalized growth,"locus YAL040C, strain CLN3, stronger effect = lower value",1.05 (inactive)
same,normalized growth,"locus YBL061C, strain skt5, stronger effect = lower value",0.689 (active)
same,normalized growth,"locus YBR009C, strain hhf1, stronger effect = lower value",0.458 (active)
same,normalized growth,"locus YBR021W, strain FUR4, stronger effect = lower value",0.81 (active)
same,normalized growth,"locus YBR023C, strain chs3, stronger effect = lower value",0.678 (active)
same,normalized growth,"locus YBR171W, strain sec66, stronger effect = lower value",1.09 (inactive)
same,normalized growth,"locus YBR229C, strain ROT2, stronger effect = lower value",1.01 (inactive)
same,normalized growth,"locus YBR231C, strain swc5, stronger effect = lower value",0.639 (active)
same,normalized growth,"locus YBR279W, strain paf1, stronger effect = lower value",0.555 (active)
same,normalized growth,"locus YCL011C, strain gbp2, stronger effect = lower value",0.509 (active)
same,normalized growth,"locus YCL016C, strain dcc1, stronger effect = lower value",0.586 (active)
same,normalized growth,"locus YCL029C, strain bik1, stronger effect = lower value",0.717 (active)
same,normalized growth,"locus YCL061C, strain MRC1, stronger effect = lower value",0.702 (active)
same,normalized growth,"locus YCL069W, strain vba3, stronger effect = lower value",0.484 (active)
same,normalized growth,"locus YCR088W, strain abp1, stronger effect = lower value",0.651 (active)
same,normalized growth,"locus YDL005C, strain med2, stronger effect = lower value",0.977 (inactive)
same,normalized growth,"locus YDL035C, strain GPR1, stronger effect = lower value",0.591 (active)
same,normalized growth,"locus YDL040C, strain nat1, stronger effect = lower value",0.869 (active)
same,normalized growth,"locus YDL074C, strain BRE1, stronger effect = lower value",0.847 (inactive)
same,normalized growth,"locus YDL101C, strain DUN1, stronger effect = lower value",0.955 (inactive)
same,normalized growth,"locus YDL185W, strain tfp1, stronger effect = lower value",1 (inactive)
same,normalized growth,"locus YDL192W, strain arf1, stronger effect = lower value",0.715 (active)
same,normalized growth,"locus YDR001C, strain nth1, stronger effect = lower value",0.747 (active)
same,normalized growth,"locus YDR069C, strain doa4, stronger effect = lower value",0.636 (active)
same,normalized growth,"locus YDR101C, strain arx1, stronger effect = lower value",0.64 (active)
same,normalized growth,"locus YDR137W, strain rgp1, stronger effect = lower value",0.629 (active)
same,normalized growth,"locus YDR150W, strain NUM1, stronger effect = lower value",0.957 (inactive) and 0.85 (active)
same,normalized growth,"locus YDR159W, strain sac3, stronger effect = lower value",1.3 [resistant] (active)
same,normalized growth,"locus YDR162C, strain NBP2, stronger effect = lower value",0.693 (active)
same,normalized growth,"locus YDR195W, strain ref2",0.63 (active)
same,normalized growth,"locus YDR297W, strain sur2, stronger effect = lower value",0.676 (active)
same,normalized growth,"locus YDR318W, strain mcm21, stronger effect = lower value",0.701 (active)
same,normalized growth,"locus YDR334W, strain swr1, stronger effect = lower value",0.741 (active)
same,normalized growth,"locus YDR335W, strain msn5, stronger effect = lower value",0.538 (active)
same,normalized growth,"locus YDR363W, strain ESC2, stronger effect = lower value",0.864 (active)
same,normalized growth,"locus YDR388W, stronger effect = lower value",0.753 (active)
same,normalized growth,"locus YDR392W, strain spt3, stronger effect = lower value",0.476 (active)
same,normalized growth,"locus YDR502C, strain sam2, stronger effect = lower value",0.657 (active)
same,normalized growth,"locus YEL003W, strain gim4, stronger effect = lower value",0.518 (active)
same,normalized growth,"locus YEL037C, strain rad23, stronger effect = lower value",0.539 (active)
same,normalized growth,"locus YEL061C, strain CIN8 (second series), stronger effect = lower value",0.728 (active)
same,normalized growth,"locus YER002W, strain NOP16, stronger effect = lower value",1.04 (inactive)
same,normalized growth,"locus YER015W, strain faa2, stronger effect = lower value",0.702 (active)
same,normalized growth,"locus YER016W, strain bim1, stronger effect = lower value",0.629 (active)
same,normalized growth,"locus YER110C, stronger effect = lower value",1.01 (inactive)
same,normalized growth,"locus YER111C, strain swi4, stronger effect = lower value",0.858 (active)
same,normalized growth,"locus YER155C, strain BEM2 (second series), stronger effect = lower value",0.535 (active)
same,normalized growth,"locus YER155C, strain BEM2, stronger effect = lower value",1.01 (inactive)
same,normalized growth,"locus YER167W, strain BCK2, stronger effect = lower value",0.795 (active)
same,normalized growth,"locus YFR010W, strain ubp6, stronger effect = lower value",0.598 (active)
same,normalized growth,"locus YGL078C, strain dbp3, stronger effect = lower value",0.571 (active)
same,normalized growth,"locus YGL086W, strain mad1, stronger effect = lower value",0.743 (active)
same,normalized growth,"locus YGL167C, strain pmr1, stronger effect = lower value",1.03 (inactive)
same,normalized growth,"locus YGL173C, strain kem1, stronger effect = lower value",0.719 (active)
same,normalized growth,"locus YGL227W, strain vid30, stronger effect = lower value",0.856 (active)
same,normalized growth,"locus YGL240W, strain doc1, stronger effect = lower value",0.901 (inactive)
same,normalized growth,"locus YGL248W, strain PDE1, stronger effect = lower value",0.71 (active)
same,normalized growth,"locus YGL253W, strain hxk2, stronger effect = lower value",0.328 (active)
same,normalized growth,"locus YGR135W, strain pre9, stronger effect = lower value",0.871 (active)
same,normalized growth,"locus YGR229C, strain SMI1, stronger effect = lower value",0.948 (inactive)
same,normalized growth,"locus YGR252W, strain gcn5, stronger effect = lower value",0.757 (active)
same,normalized growth,"locus YHR013C, strain ard1, stronger effect = lower value",0.846 (inactive)
same,normalized growth,"locus YHR027C, strain rpn1, stronger effect = lower value",0.625 (active)
same,normalized growth,"locus YHR030C, strain SLT2, stronger effect = lower value",0.918 (active) and 0.61 (active)
same,normalized growth,"locus YHR079C, strain IRE1 (second series), stronger effect = lower value",0.665 (active)
same,normalized growth,"locus YHR079C, strain IRE1, stronger effect = lower value",0.553 (active)
same,normalized growth,"locus YHR094C, strain hxt1, stronger effect = lower value",0.944 (inactive)
same,normalized growth,"locus YHR129C, strain ARP1, stronger effect = lower value",0.896 (active)
same,normalized growth,"locus YHR142W, strain chs7, stronger effect = lower value",0.484 (active)
same,normalized growth,"locus YHR200W, strain rpn10, stronger effect = lower value",0.906 (active)
same,normalized growth,"locus YIL066C, strain RNR3, stronger effect = lower value",0.848 (active)
same,normalized growth,"locus YIL073C, strain SPO22, stronger effect = lower value",0.762 (inactive)
same,normalized growth,"locus YIL125W, strain kgd1, stronger effect = lower value",0.851 (active)
same,normalized growth,"locus YIR030C, strain dcg1, stronger effect = lower value",0.838 (active)
same,normalized growth,"locus YJL092W, strain hpr5, stronger effect = lower value",0.476 (active)
same,normalized growth,"locus YJL095W, strain BCK1 (second series), stronger effect = lower value",0.689 (active)
same,normalized growth,"locus YJL095W, strain BCK1, stronger effect = lower value",0.661 (active) and 0.616 (active)
same,normalized growth,"locus YJL115W, strain asf1, stronger effect = lower value",0.697 (active)
same,normalized growth,"locus YJL129C, strain trk1, stronger effect = lower value",0.642 (active)
same,normalized growth,"locus YJL134W, strain LCB3, stronger effect = lower value",1.04 (inactive)
same,normalized growth,"locus YJL154C, strain vps35, stronger effect = lower value",0.756 (active)
same,normalized growth,"locus YJL164C, strain tpk1, stronger effect = lower value",0.463 (active)
same,normalized growth,"locus YJL166W, strain qcr8, stronger effect = lower value",0.577 (active)
same,normalized growth,"locus YJL168C, strain set2, stronger effect = lower value",1.02 (inactive)
same,normalized growth,"locus YJL187C, strain SWE1 (second series), stronger effect = lower value",0.722 (active)
same,normalized growth,"locus YJL187C, strain SWE1, stronger effect = lower value",0.77 (active)
same,normalized growth,"locus YJR043C, strain POL32, stronger effect = lower value",0.669 (active)
same,normalized growth,"locus YJR066W, strain TOR1, stronger effect = lower value",0.532 (active)
same,normalized growth,"locus YJR075W, strain HOC1, stronger effect = lower value",0.835 (active)
